From PubChem BioAssay AID924 (National Center for Advancing Translational Sciences (NCATS), 2007) come the findings set out here.

Out of some 130,000 compounds screened, about 1,200 (0.92%) were called active. A call without a number means that no potency is given here. Not shown: some 3% with an inconclusive outcome. The call rests on the fitted dose curve; in most records, active means well fitted cell-killing curve with a large enough effect; inconclusive means small, poorly fitted or top-dose-only effect; inactive means no such curve, though single readings can be large or run the other way. Only a selection was taken, and actives are over-represented in it overall.
Potency means the concentration at half of the fitted maximal effect.

The test in a line: qHTS Screen for Compounds that Selectively Target Cancer Cells with p53 Mutations: Cytotoxicity of p53ts Cells at the Permissive Temperature. Further: nearly all actives have a fitted effect of over 55% in size. The settings on record: H1299-p53A138V at 32C, ATP luminescence viability, 24 h; series mostly up to 46.1 µM. A digest of the protocol: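 ATP-content luminescence (ATPlite) read-out after 24 h compound exposure at 32C in H1299-p53A138V cells (600/well). Tested up to 46 uM. Normalized to DMSO (0%) and 100 uM tamoxifen (100% killing); Hill-fit AC50.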
(In general: qHTS replaces the single test concentration by a dilution series.)
Consider `Cc1c(NC(=O)C(C)(C)C)cccc1-c1nc2ccccc2s1`, for which the Potency was 12.6 µM (active).
As to `COc1ccc(-c2noc(CSc3nnc(-c4ccccc4)n3-c3ccc(F)cc3)n2)c(OC)c1`, the Potency result is “inactive”.
Same read-out and setting: then `CCn1c(C)c(C)c2cc(C(=O)N3CCN(c4cccc(C)c4C)CC3)ccc21`, with “inactive”; and `Cc1nc2ccccc2n1C(=O)N1CCOCC1`, with “inactive”.
For the compound `CC(C)c1ccc(-c2nn[nH]n2)cc1`, the Potency is 12.6 µM (active).
Consider `CCC(C(=O)Nc1cccc(-c2nc3cccnc3s2)c1C)c1ccccc1` (centres undefined), for which the Potency result was “inactive”.
Still for that read-out and setting: then `COc1ccc2cc(-c3nc(Cl)c4c5c(sc4n3)CC(C)CC5)c(=O)oc2c1` (centres undefined), with “inactive”; and `CC(C)(C)c1ccc(C(=O)NCC(c2ccc(Cl)cc2)N2CCOCC2)cc1` (centres undefined), with “inactive”; and `Cc1nn(CC(=O)NCCc2ccccc2)c(=O)c2c1sc1ccccc12`, with “inactive”.
For the compound `CCN(CCCCOC(=O)c1ccc(OC)c(OC)c1)C(C)Cc1ccc(OC)cc1` (centres undefined), the Potency result was “inactive”.
Same read-out and setting: then `CC(C)c1ccc(NC(=O)C2CCN(c3nc(-c4ccc(C(C)C)cc4)no3)CC2)cc1`, with “inactive”; and `Cc1c(C(=O)NCc2ccccc2Br)oc2ccc3c(c12)C(=O)CC(C)(C)O3`, with 12.6 µM (active).
Turning to `COc1cc(NC(=O)c2noc3c2CSc2ccccc2-3)cc(OC)c1OC`, the Potency entry is “inactive”.
With `O=C(O)c1ccc(NC(=O)c2cccs2)cc1`, the Potency entry is “inactive”.
As to `Cc1nn2c3cc(N4CCOCC4)ccc3nc2c2ccccc12`, the Potency is 2 µM (active).
The same measure, in the same setting: the entry for `O=C(NCc1ccc(F)cc1)c1ccc(Cn2c(SCc3ccc(F)cc3)nc3cccnc32)cc1` is “inactive”.
Still for that read-out and setting: then `COc1cc(NC(=O)C2CCN(c3cnccn3)CC2)cc(OC)c1`, with “inactive”; and `Cc1ccc(Cl)cc1NC(=O)Cc1ccc(-n2c(C)nc3cccnc32)cc1`, with “inactive”.
Still for that read-out and setting: then `CCOC(=O)c1ccc(NC(=O)c2nc(SCc3ccc(F)cc3)ncc2Cl)cc1`, with “inactive”; and `CC(=O)c1cccc(Nc2ccc3cc(S(=O)(=O)N4CCC(C)CC4)ccc3n2)c1`, with “inactive”.
For the compound `CCOc1ccc(NC(=O)CSc2c3c(nc4ccccc24)CCCC3)cc1`, the Potency was 22.4 µM (active).
Take `Cc1ccc(F)cc1NC(=O)c1cccc(N(C)C)c1`: the Potency result was “inactive”.
Still for that read-out and setting: then `COc1cccc(CNC(=O)CSc2c3c(nc4cc(Cl)ccc24)CCCC3)c1`, with “inactive”.
Same read-out and setting: the entry for `O=C(NCCc1ccc(Cl)cc1)c1ccc2nc(CCc3ccccc3)oc2c1` is “inactive”.
For `COc1ccc(CNC(=O)CC2Oc3ccc(C)cc3NC2=O)cc1` (centres undefined), the Potency result was “inactive”.
`NC(=O)CSc1oc(-c2cccs2)nc1S(=O)(=O)c1ccccc1`: the Potency result is “inactive”.
In the case of `Cc1ccc2nc(CC(=O)c3ccc4ccccc4c3)c(=O)[nH]c2c1`, the activity change, negative = cytotoxicity is 3.51% [at 9.22 µM] (inactive).
For the compound `Cc1sc2ncn(CC(=O)N3CCN(c4ccc(F)cc4)CC3)c(=O)c2c1S(=O)(=O)N1CCN(c2ncccn2)CC1`, the Potency result was “inactive”.
The same measure, in the same setting: then `Cn1c(COc2ccccc2C(C)(C)C)nc2ccccc21`, with “inactive”; and `Cc1nn2c(=O)cc(COC(=O)c3cccc(NC(=O)COc4ccccc4Cl)c3)nc2s1`, with 10 µM (active).
Take `COc1cccc(NC(=O)CSC2=Nc3ccccc3C3=NC(CC(=O)NC4CCCCC4)C(=O)N23)c1` (centres undefined): the Potency result is “inactive”.
The same measure, in the same setting: then `O=C(CSc1nnc(CNC(=O)c2ccccc2)n1-c1ccc(F)cc1)Nc1ccccc1F`, with “inactive”; and `CCC(=O)Oc1cccc(C(=O)Nc2ccc(-c3nnc(-c4ccco4)o3)cc2)c1`, with “inactive”; and `Cc1cc(Cl)ccc1NC(=O)Cc1ccc(NC(=O)N2CCCCc3ccccc32)cc1`, with “inactive”.
The same measure, in the same setting: then `C=CC(=O)c1ccc2ccccc2c1`, with 12.6 µM (active).
As for `CCOc1ccc(C(=O)/C=C/c2cn(CC(O)CN3CCCCCC3)c3ccccc23)cc1` (centres undefined), the Potency result was “inactive”.
With `COc1ccc(N(C)C(=O)C2CCN(S(=O)(=O)c3cc(Br)cc4c3N(C(C)=O)CC4)CC2)cc1`, the Potency entry was “inactive”.
Regarding `O=C(Nc1cccnc1)c1noc2c1CCCCC2`, the Potency is 12.6 µM (active).
For `O=C(Cn1nnc(-c2ccccc2)n1)NCc1ccccc1`, the Potency entry is “inactive”.
The same measure, in the same setting: then `CCOc1ccc2oc(=O)cc(CN3CCN(C(=O)c4ccc(F)cc4)CC3)c2c1`, with “inactive”; and `CCc1ccccc1NC(=O)c1cccs1`, with “inactive”; and `Cc1ccc2oc(C(=O)Nc3ccc(S(=O)(=O)N4CCCCCC4)cc3)cc(=O)c2c1`, with “inactive”.
Take `CCc1ccc2oc(-c3ccc(NC(=O)c4cc5ccccc5o4)cc3)nc2c1`: the Potency entry is “inactive”.
In the case of `O=C(CCc1ccccc1)Nc1cccc(-c2nnc(-c3ccco3)o2)c1`, the Potency result is “inactive”.
